According to PubChem BioAssay:
Where “and” joins values, the source holds several entries; their conditions need not be identical. Equal values may be shown once. For some of these results: Results with a measured potency or affinity are listed apart. Calls of active or inactive are those of the source. Unless noted, how the calls were made is not given here.

Assays:
[1] = P. berghei load reduction in hepatocytes – cell-based, HepG2, luciferase luminescence, HepG2 viability, primary screen (AID 624349; in the data active means parasite load remaining mostly below about 12%, no sharp cut-off; inactive means mostly above about 10%;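 further: 100% = mean of DMSO negative control wells on the same plate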); conditions: P. berghei liver stage in HepG2, luciferase luminescence, concentration not given here; parasite load remaining: stronger effect = lower value; viability: measured here: HepG2 viability without parasites
[2] = test system: Hepatitis C virus NS3 helicase; assay: blockers of NS3h binding to ssDNA – biochemical, fluorescence polarization, LOPAC1280 library, primary screen (AID 687035; in the data active means inhibition above about 37%); conditions: Purified HCV NS3 helicase, Cy5-dT15 ssDNA binding fluorescence polarization; stronger effect = higher value; concentration not given here
[3] = compounds altering Cy5-DNA-NS3h complex signal – biochemical, LOPAC1280, artefact control for HCV NS3 helicase inhibitor project (AID 687037); conditions: Cy5-DNA-NS3h complex fluorescence interference counterscreen
[4] = signal quenchers or enhancers, Cy5 substrate/SSB – biochemical, NIH Clinical Collection, E. coli SSB, artefact control for HCV NS3 helicase inhibitor project (AID 743268); conditions: Cy5-oligo bound E. coli SSB, fluorescence interference
[5] = test system: Hepatitis C virus NS3 helicase; assay: blockers of NS3h binding to DNA – biochemical, fluorescence polarization, NIH Clinical Collection, primary screen (AID 743270); conditions: NS3 helicase binding to Cy5-dT15 DNA, stronger effect = higher value, concentration not given here
[6] = molecular target: Single-stranded DNA-binding protein (Escherichia coli (strain K12)) (UniProt P0AGE0); assay: SSB-ssDNA binding inhibitors – biochemical, fluorescence polarization, NIH Clinical Collection, counter-screen for HCV NS3 helicase inhibitor project (AID 743271; in the data active means inhibition above about 28%); conditions: E. coli SSB-DNA binding, stronger effect = higher value, concentration not given here
[7] = compounds distorting NS3 helicase fluorescence signal – biochemical, NIH Clinical Collection, artefact control for HCV NS3 helicase inhibitor project (AID 743272); conditions: fluorescence interference counterscreen, HCV NS3 helicase assay; stronger effect = lower value;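 further: HCV NS3 helicase with a Cy5 labelled single stranded DNA probe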
[8] = test system: Neuropilin-2 / VEGF-C interaction (human); assay: small molecules blocking Neuropilin-2/VEGF-C interaction – biochemical, microplate binding format, z-score (AID 743281); conditions: microplate NRP2/VEGF-C binding assay; stronger effect = lower value
[9] = Wnt pathway potentiators raising nuclear beta-catenin – imaging, WNT3A-conditioned medium, mouse C2C12, NPC library, primary screen (AID 1117326; in the data active means nuclear beta-catenin stimulation mostly above about 4.2%, no sharp cut-off; inactive means mostly below about 10%); conditions: stronger effect = higher value
[10] = stimulators of insulin release from INS-1E, primary screen, cell-based, 5 mM glucose, NPC library (AID 1117329;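 active means compound raises insulin release from rat beta cells at 5 mM glucose, no numeric limit stated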); conditions: rat INS-1E insulin secretion, at 10 µM, stronger effect = higher value
[11] = growth inhibition of GSK3B-pretreated HCT116 cells – cell-based, CellTiter-Glo, 0.2 to 20 µM (AID 1117336;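 active means compounds lowering colon cancer cell viability after pretreatment blocking the GSK3B kinase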); conditions: HCT116 viability after GSK3B inhibitor, at 20 µM, stronger effect = higher value
[12] = inhibition of endothelial tube formation, primary screen, imaging, VEGF stimulated, CD31 staining, tube area, NPC library (AID 1117340;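 active means compound that reduces growth-factor-driven endothelial tube area in a mixed cell culture, no cutoff stated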); conditions: VEGF-stimulated ADSC/ECFC co-culture, at 10 µM, stronger effect = higher value
[13] = GLP1 release stimulators, primary, NCI-H716, NPC library (AID 1117341;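 active means compound raises GLP1 secretion from the human gut endocrine cells, with no numeric limit stated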); conditions: NCI-H716 cells, at 10 µM, stronger effect = higher value
[14] = HCT116 colon cancer cell growth inhibition, primary screen, CellTiter-Glo luminescence, NPC library (AID 1117342;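 active means compounds that lower survival of HCT116 colon cancer cells in the luminescence readout, no numeric limit stated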); conditions: at 20 µM (top of the series)
[15] = reduced SW480 viability measured with CellTiter-Glo, NPC library, primary (AID 1117343;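 active means compounds that lower viability of the colon cancer cells in the luminescence readout, with no numeric limit stated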); conditions: CellTiter-Glo luminescence; at 20 µM (top of the series)
[16] = NPC library primary testing for decreased DLD-1 cell viability via CellTiter-Glo (AID 1117346;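 active means compounds that lower survival of DLD-1 colon cancer cells in the luminescence readout, no cutoff given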); conditions: DLD-1 viability, CellTiter-Glo luminescence; at 20 µM (top of the series)
[17] = molecular target: Calcium-dependent protein kinase 1 (Plasmodium falciparum (isolate 3D7)) (UniProt P62344); assay: PfCDPK1 kinase inhibitors, biochemical, TCAMS library (AID 1159585; cut-off not given, nearly all actives have IC50 up to about 0.98 µM;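 further: inhibitors leave more ATP so luminescence rises with inhibition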); conditions: recombinant PfCDPK1, Kinase-Glo ATP depletion luminescence
[18] = molecular target: Plasmodium falciparum protein kinase 6 (PK6, PF3D7_1337100) (UniProt Q8IDW1); assay: PfPK6 kinase inhibitors, biochemical, TCAMS library (AID 1159586); conditions: recombinant PfPK6, Kinase-Glo ATP depletion luminescence
Sequence of Plasmodium falciparum protein kinase 6 (PK6, PF3D7_1337100) (Q8IDW1 1-305): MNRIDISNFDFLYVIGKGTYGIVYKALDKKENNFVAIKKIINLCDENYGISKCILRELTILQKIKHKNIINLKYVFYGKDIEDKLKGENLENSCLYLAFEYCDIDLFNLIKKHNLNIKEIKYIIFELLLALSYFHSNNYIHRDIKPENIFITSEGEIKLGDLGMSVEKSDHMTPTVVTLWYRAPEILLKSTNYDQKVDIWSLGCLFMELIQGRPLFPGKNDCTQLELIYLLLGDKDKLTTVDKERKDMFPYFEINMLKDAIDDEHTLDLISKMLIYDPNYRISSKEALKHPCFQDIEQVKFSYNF

Sequence of Calcium-dependent protein kinase 1 (Plasmodium falciparum (isolate 3D7)) (P62344 whole entry, looked up): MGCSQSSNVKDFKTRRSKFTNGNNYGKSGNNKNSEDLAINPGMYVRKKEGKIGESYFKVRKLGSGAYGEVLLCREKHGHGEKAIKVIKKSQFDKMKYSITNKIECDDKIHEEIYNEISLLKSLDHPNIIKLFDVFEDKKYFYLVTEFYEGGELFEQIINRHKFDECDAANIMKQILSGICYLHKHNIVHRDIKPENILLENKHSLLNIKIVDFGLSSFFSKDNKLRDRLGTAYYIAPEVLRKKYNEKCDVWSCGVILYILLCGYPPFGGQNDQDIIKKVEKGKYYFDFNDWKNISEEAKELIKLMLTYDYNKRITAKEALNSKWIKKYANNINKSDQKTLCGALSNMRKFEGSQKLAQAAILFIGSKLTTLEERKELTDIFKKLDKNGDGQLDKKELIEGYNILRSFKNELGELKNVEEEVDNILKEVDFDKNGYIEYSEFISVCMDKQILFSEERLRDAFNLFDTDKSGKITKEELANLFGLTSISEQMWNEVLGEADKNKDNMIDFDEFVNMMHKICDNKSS

SMILES	parasite load remaining [1]	viability [1]	inhibition [2]	fluorescence ratio (interference) [3]	fluorescence ratio [4]	inhibition [5]	inhibition [6]	fluorescence ratio [7]	z-score [8]	nuclear beta-catenin stimulation ([9]; at 10 µM)	nuclear beta-catenin stimulation ([9]; stimulation, at 2 µM) [%]	insulin secretion stimulation [10]	viability decrease [11]	tube area decrease [12]	GLP1 secretion stimulation [13]	inhibition of viability [14]	viability decrease (inhibition) [15]	viability decrease (inhibition) [16]	outcome [17]	outcome [18]
C[C@H](NC(CCc1ccccc1)C(=O)O)C(=O)N1CCC[C@H]1C(=O)O (some centres undefined)	94.1% (inactive) and 49.6% (inactive)	70.8% and 156%	-5% (inactive)	1 (inactive)	1.07 (inactive)	1.19% (inactive)	2.98% (inactive)	1 (inactive)	0.126 (inactive)	-0.9% (inactive)	-2.8	0.1% (inactive)	-6.3% (inactive)	-8% (inactive)	1.4% (inactive)	2.7% (inactive)	-8.4% (inactive)	-2.7% (inactive)		
Cc1cc2c(C(C)C)c(O)c(O)c(C=O)c2c(O)c1-c1c(C)cc2c(C(C)C)c(O)c(O)c(C=O)c2c1O	56.7% (inactive)	83.7%	-1% (inactive)	0.9 (inactive)						64.5% (active)	6.3	0.5% (inactive)	82% (active)	110% (active)	76.4% (active)	91.7% (active)	108% (active)	64.1% (active)		
CCCCCCCC/C=C\CCCCCCCC(=O)NCc1ccc(O)c(OC)c1			-4% (inactive)	1 (inactive)						0% (inactive)	-1.2	3.15% (inactive)	26.6% (inactive)	17.4% (inactive)	6.2% (inactive)	65.7% (active)	47.5% (inactive)	53.1% (active)	inactive	inactive
CNCC(O)c1ccc(O)c(O)c1 (centres undefined)	40.1% (inactive)	89%	0% (inactive)	1 (inactive)	1.02 (inactive)	-1.36% (inactive)	15.5% (inactive)	1.02 (inactive)		-1.1% (inactive)	-0.9	5.7% (inactive)	58.5% (active)	-33.6% (inactive)	2.7% (inactive)	29% (inactive)	58.9% (active)	17.7% (inactive)		
NC(N)=NC(=O)Cc1c(Cl)cccc1Cl	29.4% (inactive) and 52.8% (inactive) and 54.1% (inactive)	118% and 76.4% and 154%	1% (inactive)	1 (inactive)						-0.4% (inactive)	2.6	-2.2% (inactive)	16.7% (inactive)	11.5% (inactive)	-3% (inactive)	68.9% (active)	34.1% (inactive)	29% (inactive)		
Nc1nc2c(ncn2COC(CO)CO)c(=O)[nH]1	53.7% (inactive) and 86.2% (inactive) and 12.5% (inactive)	114% and 95.7% and 65%	-2% (inactive)	1 (inactive)	1.03 (inactive)	-3.18% (inactive)	-2.76% (inactive)	1.02 (inactive)		1.2% (inactive)	1.2	0% (inactive)	-10.4% (inactive)	-6.4% (inactive)	-2% (inactive)	4.7% (inactive)	-10.2% (inactive)	-8.6% (inactive)		
Cc1c(Nc2ncccc2C(=O)O)cccc1C(F)(F)F	99.9% (inactive) and 46.5% (inactive)	95.4% and 105%								4.9% (inactive)	-0.2	-1.5% (inactive)	-24.9% (inactive)	5.8% (inactive)	-1.7% (inactive)	0.73% (inactive)	75.8% (active)	21.9% (inactive)		
CCCCN(CCCC)CCC(O)c1cc2c(Cl)cc(Cl)cc2c2cc(C(F)(F)F)ccc12 (centres undefined)	57.2% (inactive)	69.5%								5.2% (inactive)	0.7	0.4% (inactive)	99.2% (active)	96.1% (active)	-0.7% (inactive)	105% (active)	131% (active)	100% (active)		
CCN(CC)Cc1cc(Nc2ccnc3cc(Cl)ccc23)ccc1O	2.94% (inactive) and 43.6% (inactive)	35.5% and 83.9%								0.5% (inactive)	-1.5	9.6% (inactive)	82% (active)	39.9% (inactive)	-1.3% (inactive)	83.2% (active)	87.3% (active)	44.8% (inactive)	inactive	inactive
Cc1cn[nH]c1	51% (inactive)	102%	-3% (inactive)	0.9 (inactive)						-2.1% (inactive)	-2	0.4% (inactive)	20.3% (inactive)	4.6% (inactive)	1.6% (inactive)	0.47% (inactive)	19.8% (inactive)	2% (inactive)		
CCCCc1ccc2nc(NC(=O)OC)[nH]c2c1	83.6% (inactive)	85.5%								81.2% (active)	61.1	-1.7% (inactive)	91.7% (active)	108% (active)	-5.4% (inactive)	67.5% (active)	33.8% (inactive)	50.6% (active)	inactive	inactive
O=C(Nc1cccc(C2=NCCN2)c1)Nc1cccc(C2=NCCN2)c1										1.5% (inactive)	4.9	0.05% (inactive)	72.2% (active)	-57.4% (inactive)	-1% (inactive)	70.7% (active)	52.2% (active)	60.8% (active)	inactive	inactive
CN(C)c1ccc2nc3ccc(=[N+](C)C)cc-3sc2c1	0.205% (inactive)	47.9%								3.1% (inactive)	2.2	-1.1% (inactive)	98.6% (active)	103% (active)	280% (active)	97.8% (active)	65.3% (active)	44.2% (inactive)		
Cc1nc(N)nc(N)c1-c1ccc(Cl)c(Cl)c1										42.9% (active)	55.1	1.95% (inactive)	101% (active)	-11.8% (inactive)	2.8% (inactive)	95.5% (active)	131% (active)	68.5% (active)	inactive	inactive
CN(Cc1cnc2nc(N)nc(N)c2n1)c1ccc(C(=O)N[C@@H](CCC(=O)O)C(=O)O)cc1	8.84% (inactive) and 39.4% (inactive) and 21.9% (inactive)	38.7% and 143% and 94.1%	-1% (inactive)	1 (inactive)	0.92 (inactive)	1.19% (inactive)	26.9% (inactive)	0.92 (inactive)	-1.5 (inactive)	74% (active)	41	-1.8% (inactive)	87.8% (active)	57.2% (active)	1.1% (inactive)	74.5% (active)	78.8% (active)	65.9% (active)	inactive	inactive
NCCS(=O)(=O)O	52.5% (inactive)	97.6%	-4% (inactive)	0.9 (inactive)						5.3% (inactive)	2.5	2.6% (inactive)	-1.3% (inactive)	-12% (inactive)	0.3% (inactive)	-12.3% (inactive)	-4.6% (inactive)	-1.5% (inactive)		
COc1ncnc(NS(=O)(=O)c2ccc(N)cc2)c1OC	74.2% (inactive) and 31.5% (inactive) and 37.8% (inactive)	68.7% and 97% and 73.5%								4.7% (inactive)	3.5	0.1% (inactive)	-6.5% (inactive)	-10.7% (inactive)	8.3% (inactive)	-1.93% (inactive)	-16.8% (inactive)	-22.2% (inactive)		
CCc1c(C)[nH]c2c1C(=O)C(CN1CCOCC1)CC2 (centres undefined)	36.3% (inactive) and 102% (inactive)	89.9% and 75.4%	-4% (inactive)	0.9 (inactive)	1.09 (inactive)	-1.36% (inactive)	1.81% (inactive)	1.01 (inactive)		-1.2% (inactive)	-0.2	1.8% (inactive)	2.2% (inactive)	-10.5% (inactive)	5.2% (inactive)	-24.1% (inactive)	-3.8% (inactive)	-11% (inactive)		
Brc1c(NC2=NCCN2)ccc2nccnc12	54.7% (inactive)	94.9%	-3% (inactive)	1 (inactive)	1.04 (inactive)	-5.91% (inactive)	-3.53% (inactive)	0.99 (inactive)		0.3% (inactive)	-0.6	0.4% (inactive)	27% (inactive)	-5.2% (inactive)	-3.1% (inactive)	15.1% (inactive)	7.7% (inactive)	-3.7% (inactive)		
CCCCCN(C)CCC(O)(P(=O)(O)O)P(=O)(O)O	28% (inactive)	76.5%								-3% (inactive)	0.2	7.6% (inactive)	1.9% (inactive)	-11.9% (inactive)	-0.5% (inactive)	9% (inactive)	17.5% (inactive)	15.6% (inactive)		
NS(=O)(=O)c1cc2c(cc1Cl)NC(C1CC3C=CC1C3)NS2(=O)=O (centres undefined)	56.1% (inactive)	133%	-1% (inactive)	1 (inactive)						0.8% (inactive)	0	-1% (inactive)	-17% (inactive)	2.9% (inactive)	-2.5% (inactive)	-8.27% (inactive)	8.9% (inactive)	-15.4% (inactive)		
Clc1ccc2nsnc2c1NC1=NCCN1	61.3% (inactive) and 52.1% (inactive)	95.4% and 240%	-3% (inactive)	1 (inactive)	1.05 (inactive)	-5% (inactive)	-2.76% (inactive)	0.99 (inactive)		0.6% (inactive)	-0.6	0.4% (inactive)	1.1% (inactive)	-9.7% (inactive)	2.7% (inactive)	11.7% (inactive)	8% (inactive)	6% (inactive)		
